# Shown are actives, neighbours in structure and some others; about 9% of the full set was active somewhere.
# ALDH1A1 inh: qHTS Assay for Inhibitors of Aldehyde Dehydrogenase 1 (ALDH1A1); Aldehyde dehydrogenase 1A1 (Homo sapiens), P00352; Purified ALDH1A1, NADH fluorescence, propionaldehyde substrate; Potency, µM (top dose mostly 75.3 µM), for inactives: at the highest dose activity, negative = inhibition, most hits filed as inhibitors; 220,000 compounds, 7.3% hits; AID 1030, 2008;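 further: potency means the concentration at half of the fitted maximal effect; plate controls were no enzyme wells and a reference inhibitor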
# IMPase inh: qHTS Assay for Identifying the Cell-Membrane Permeable IMPase Inhibitors; Inositol monophosphatase 1 (Rattus norvegicus), P97697; CHO-M1 cells, IP1 accumulation, HTRF TR-FRET ratio; inhibition (IP1 accumulation), % at 46.1 µM; 120,000 tested, under 10 active; AID 901, 2007; active means well fitted curve in the direction sought with a large enough effect in the signal ratio, not every such curve was filed as active; inconclusive means small, poorly fitted or top-dose-only effect, or a change in a side signal; inactive means no such curve, though single readings can be large or run the other way; the % refers to the signal ratio;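 further: cells stimulated with carbachol in lithium chloride buffer; plate controls were DMSO basal wells for no effect and reference inhibitor wells for full effect; higher means more IMPase inhibition seen as more IP1 and lower FRET ratio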
# Target sequence (P97697 whole entry, looked up): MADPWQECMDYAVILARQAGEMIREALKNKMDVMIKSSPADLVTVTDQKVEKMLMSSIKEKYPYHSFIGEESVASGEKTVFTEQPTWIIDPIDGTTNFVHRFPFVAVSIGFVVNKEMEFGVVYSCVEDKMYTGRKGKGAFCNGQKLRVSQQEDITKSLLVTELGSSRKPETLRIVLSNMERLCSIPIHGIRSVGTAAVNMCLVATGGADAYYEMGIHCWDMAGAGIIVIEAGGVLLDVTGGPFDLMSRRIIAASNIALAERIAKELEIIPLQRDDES
#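 Elevated IP1 in lysates lowers TR-FRET signal (665/620 ratio and 620 channel reported). Cells were CHO-M1, given carbachol (50 uM as added) plus 50mM LiCl, pH 7.4, 30 min, 37C; compounds titrated up to 46 uM; AC50 by Hill equation.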
# HPGD inh: qHTS Assay for Inhibitors of HPGD (15-Hydroxyprostaglandin Dehydrogenase); 15-hydroxyprostaglandin dehydrogenase [NAD(+)] (Homo sapiens), P15428; purified HPGD, NADH fluorescence kinetic, PGE2 substrate; Potency, µM, without a hit: at the top dose activity change, negative = inhibition, usual class: inhibitors; 150,000 compounds, 4.3% hits; AID 894, 2007; further: potency means the concentration at half of the fitted maximal effect
# Target sequence (P15428 whole entry, looked up): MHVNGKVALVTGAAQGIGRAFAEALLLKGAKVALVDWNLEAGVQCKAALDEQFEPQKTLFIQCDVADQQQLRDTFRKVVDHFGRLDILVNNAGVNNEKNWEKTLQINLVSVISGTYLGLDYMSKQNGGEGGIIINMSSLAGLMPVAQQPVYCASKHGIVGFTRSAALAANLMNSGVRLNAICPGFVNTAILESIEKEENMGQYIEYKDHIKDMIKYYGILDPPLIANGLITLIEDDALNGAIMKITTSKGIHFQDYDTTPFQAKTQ
#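 NADH formation kinetics: reaction with 30 uM PGE2 and 1 mM NAD+ (final), 20 nM enzyme, Tris-HCl pH 8 with Tween 20, after 15 min compound preincubation at room temperature. Fluorescence change, last versus first of five reads.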
# Numbers without * were called inactive; ? = inconclusive; / = no result given; ! = not confirmed by another sample; [ ] = another dose, or the depositor's remark. Unless noted, the call rests on the fitted dose curve; in most records, active means well fitted inhibition curve with a large enough effect (not every such curve was filed as active); inconclusive means small, poorly fitted or top-dose-only effect, or another doubt; inactive means no such curve, though single readings can be large or run the other way. Unless noted, on the % scale 0 is the no-effect control and ±100 the full control effect.
SMILES,ALDH1A1 inh,IMPase inh,HPGD inh
CCOC(=O)c1c(N)sc(C(=O)Nc2ccccc2)c1C,10µM*,/,/
c1ccc2c(COn3nnc4ccccc43)cccc2c1,-64%,10,?
CCc1ccc(CN(C)C(=O)CCc2nnc(Cc3cccc(C)c3)o2)nc1,2%,/,/
COc1cc2c(=O)n(Cc3ccco3)c(=O)n(CC(=O)c3ccc(Br)cc3)c2cc1OC,0.4µM*,-2,-3%
Cc1ccc(-n2nc(C(=O)O)nc2-c2ccccc2)cc1,3%,-8,-6%
CC(C)(Oc1ccc([C@@H]2CC2(Cl)Cl)cc1)C(=O)O,1%[20.9 µM],-2[20.6 µM],-4%
O=C(Cn1cc(C(=S)N2CCOCC2)c2ccccc21)N1CCOCC1,2%,9,-6%
N#CCC(=O)NN=C1CCCCCCCCCCC1,3.2µM*,3,-12%
CCC1=NN2C(=N)/C(=C\c3ccc(SCc4ccco4)o3)C(=O)N=C2S1,-11%,2,-23%
CN(C(N)=S)c1ccccc1,9%,-1,-1%
CC(=O)c1cc(C#N)c(SCC(=O)O)nc1C,1%,1,-6%
O=C(c1ccc([N+](=O)[O-])cc1)N1CCc2ccccc2C1,5%,/,28µM*
COc1cccc(CN(C)C(=O)c2cccnc2SC)c1OC,1%,/,/
S=C(c1cn(CCOc2cccc3ccccc23)c2ccccc12)N1CCCC1,28µM*,/,-11%
CCOc1ccc(C(=O)Nc2nnc(NC(=S)Nc3ccccc3)s2)cc1,7.1µM*,/,/
Cc1nc(NCc2ccc3c(c2)OCO3)c2oc3ccccc3c2n1,?,4,-12%
Cc1ccc(N2C(=O)C3C4C=CC(CNC(=S)Nc5cccc(Cl)c5)(O4)C3C2=O)cc1 (stereo not given),1.6µM*,/,-28%
O=C(CCCCCCCC(=O)NCC1CCCO1)NCC1CCCO1 (stereo not given),5%,7,?
COc1ccnc(CSC(N)=Nc2ccccc2C(F)(F)F)c1,-3%,/,-17%
COc1ccc(-n2c(SCC3CNC(=O)O3)nnc2-c2ccc(Cl)cc2)cc1 (stereo not given),8.9µM*,/,-4%
Cc1ccccc1NC(=O)CCC(=O)OCC(=O)c1cccc([N+](=O)[O-])c1,-14%,/,/
CCOC(=O)Cn1nc(C)cc1NC(=O)c1cccnc1,7%,/,/
COc1ccc(CCCc2n[nH]c(=S)n2C)cc1C,-1%,/,/
NCCCCN,6%,-2,-8%
CC(=O)N1N=C(c2cccs2)CC1c1cccs1 (stereo not given),-2%,/,/
SMILES,ALDH1A1 inh,IMPase inh,HPGD inh
CC1=C(C(N)=O)C(c2ccc(C)o2)C(C(N)=O)=C(C)N1,40µM*,-6,-10%
CCC(NC(=O)CCl)c1ccc(C)cc1 (stereo not given),8.9µM*,/,/
NC(=S)NC(=O)/C=C/c1ccccc1,4%,/,/
CC(=O)Nc1cccc2ncccc12,4%,-2,2%
Cc1ccsc1/C=C1/SC(=O)N(CC(=O)N2CCOCC2)C1=O,-61%,3,-19%
CCCCNC(=O)CCCCC(=O)N/N=C/c1cccc(Cl)c1,-11%,/,-14%
CC(=O)NC1C(=O)N=C(SCC(=O)Nc2sc3c(c2C#N)CCCCCC3)NC1=O (stereo not given),40µM*,/,/
COc1ccc(NC(=O)CCn2cccc2)cc1,0%,5,-7%
COCc1cc(C)nc2sc(C(=O)NCCO)c(-n3cccc3)c12,10%,/,/
CC1(C)CC(=O)C(Sc2ccccc2)=C(O)C1,20µM*,/,/
Nc1ccc(Oc2ccc([N+](=O)[O-])cc2[N+](=O)[O-])cc1,?,-3,-16%
CSc1ccc(-c2nc3c(C)cccn3c2Nc2ccc3c(c2)OCCO3)cc1,/,5,/
Fc1ccc(CNC(=S)Nc2ccc(Cl)cc2)cc1,2%,-2,-15%
Cc1cccc(Nc2cc(Cl)nc(SCC(=O)O)n2)c1C,10µM*!,-3,25µM*!
Cc1ccc(-c2onc3ccc(C4OCCO4)cc23)cc1,5%,/,/
Cc1ccc(NCCC(=O)c2cccs2)cc1Cl,2.5µM*,0,-7%
O=C(NCCCN1CCOCC1)c1ccc(NC(=O)C2COc3ccccc3O2)cc1 (stereo not given),5%,/,/
Cn1c(=O)[nH]c(=O)c2c1nc(Sc1nc3ccccc3s1)n2Cc1ccccc1,16µM*,5,-4%
O=C(COc1ccccc1[N+](=O)[O-])N1CCN(S(=O)(=O)c2ccccc2)CC1,-9%,/,/
CCSc1ccccc1C(=O)NCc1ccco1,2%,-3,13µM*
CN(C)S(=O)(=O)c1ccc(C(=O)OCn2nnc3ccccc3c2=O)cc1,4%,5,-5%
COc1ccc(N(C(C)=O)c2nc(C)cc(C)c2C#N)c(OC)c1,3%,/,/
CCc1ccccc1N(C1=NCCCS1)S(=O)(=O)c1ccc(C(C)(C)C)cc1,0.79µM*,/,-17%
Oc1ccccc1C(=S)N1CCN(c2cccc(Cl)c2)CC1,10µM*,/,/
CS(=O)c1nc(-c2ccc(Br)cc2)cc(-c2ccccc2)c1C#N (stereo not given),13µM*,-3,7%
SMILES,ALDH1A1 inh,IMPase inh,HPGD inh
CCOC(=O)c1sc2ccccc2c1OC(=O)c1ccc(C)cc1,?,-8,/
Cn1cnc([N+](=O)[O-])c1Sc1nc2ccccc2[nH]1,20µM*,/,/
O=c1cc(-c2ccccc2)oc2cccc(O)c12,-5%,4,-10%
COCCNC(=S)Nc1ccc(Cl)c(Cl)c1,10%,/,/
C=CC[C@@H]1C=C[C@H](ON=C(C)C)[C@H](CO)O1,7%[13.5 µM],/,/
CCN(CC)C[C@@H](O)CN1CCCCc2nc(C)c(C)cc21,8%[13.5 µM],/,/
CC(C)NC(=O)CC(=O)N/N=C/c1ccc(Br)cc1,-7%,1,-11%
Cc1c(C(=O)N2CC(C)OC(C)C2)sc2nc(-c3ccc(F)cc3)cn12 (stereo not given),-12%,-4,35µM*
S=C(Nc1cccnc1)Nc1cccc2cnccc12,13µM*,/,/
N#C/C(=C\c1c(Oc2ccc(F)cc2)nc2ccccn2c1=O)c1nc2ccccc2s1,/,-1,/
Cc1ccc2nc(NCCc3ccccc3)c3nncn3c2c1,/,1,/
COc1cccc(CNC(=O)CSc2ccc(-c3cccs3)nn2)c1,3%,/,/
CC(=O)c1c(C)oc2ccc(N(C(=O)Oc3ccccc3)S(=O)(=O)c3ccc(Br)cc3)cc12,/,6,/

# Bioassay records (PubChem BioAssay)
